EWS-Fli inh: EWS/Fli transcriptional activity inhibition; actives 0.67% (n = 350,000); inhibition, % at 12.6 µM; A673 NR0B1-luciferase reporter, viability-normalised;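 active = mean inhibition of at least 50% after viability correction, with every replicate also passing that limit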;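 note: firefly luciferase signal divided by Alamar Blue viability fluorescence both relative to DMSO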
TWEAK Fn14 block: TWEAK-Fn14 signaling inhibition. TWEAK-stimulated Fn14 reporter cells, luciferase luminescence, 8 h. inhibition, % at 10 µM. actives 2% (n = 360,000). AID 1159606; in the data active = inhibition above about 50%
TROY NFkB inh: blocks TROY-dependent signaling in reporter cells; Q293 LMP1-TROYcd NF-kB luciferase reporter, 4 h; inhibition, % at 10 µM; actives 0.98% (n = 360,000); AID 1347056;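 active = compounds whose plate-normalised and pattern-corrected inhibition of the luciferase reporter signal at the single screening dose is 50% or more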
LGR2 inh: Drosophila LGR2 receptor signaling inhibition; HEK293 LGR2, CRE-luciferase, bursicon-stimulated, 4 h; inhibition, % at 9.99 µM; actives 0.35% (n = 380,000); AID 720647;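 active = drop in luminescence signal, shown as inhibition above about 50% in the replicate tests, limit read from the data, passing the limit was not always enough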;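 note: agonist challenge used bursicon conditioned medium at about half maximal strength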
EBV LMP1 NFkB: inhibitors of Epstein-Barr LMP1-induced NF-kappaB reporter. inhibition, % at 12.5 µM. AID 504558. actives 0.69% (n = 350,000). LMP1-induced NF-kappaB luciferase reporter cells, luminescence; in the data active = inhibition above about 41%;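 note: 0% = neutral control wells and 100% = reference inhibitor control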
Active calls of the source: *; ? = inconclusive; nt = no result given. This is a sample that favours compounds with a hit; in the whole collection about 2.5% have one here.

SMILES | EWS-Fli inh | TWEAK Fn14 block | TROY NFkB inh | LGR2 inh | EBV LMP1 NFkB
O=C(C[C@H]1CC[C@@H]2[C@H](COC[C@H](O)CN2Cc2ccccc2F)O1)N[C@H]1CCN(Cc2ccccc2)C1 | -1 | nt | nt | 19 | nt
CCOc1ccc(OCc2cccc(C(=O)O)c2)cc1 | 88* | 46 | -30 | 102* | 83*
O=C(NC(=S)Nc1cc([N+](=O)[O-])ccc1O)c1ccc2c(c1)OCO2 | -64 | 71* | 70* | ? | -30
O=C(CCS(=O)(=O)c1ccccc1)Nc1nccs1 | 1 | 1 | 0 | 7 | 84*
COc1ccc(C(=O)NOCc2ccccc2)cc1 | 14 | 86* | 47 | 73* | 48*
COc1ccc(S(=O)(=O)Nc2ccc3c(c2)C(=O)N([C@H](C)CO)C[C@H](C)[C@H](CN(C)C(=O)c2ccncc2)OCCCC[C@H](C)O3)cc1 | -5 | nt | nt | -10 | nt
Cc1ccc(C)c(NC(=S)NC(NC(=O)OCc2ccccc2)C(Cl)(Cl)Cl)c1 (stereo not given) | nt | 61* | 49 | -12 | 5
CCOc1ccc(N(C)S(=O)(=O)c2ccc(-c3cc(C)no3)s2)cc1 | 55* | 6 | 41 | 1 | -5
Oc1c(CN2CCc3ccccc3C2)cc(Cl)c2cccnc12 | nt | 6 | 11 | nt | 85*
C[C@@H]1CN([C@H](C)CO)C(=O)Cc2cc(NC(=O)Cc3ccccc3)ccc2O[C@@H]1CN(C)Cc1ccc(C(=O)O)cc1 | -4 | nt | nt | -11 | nt
Cc1ccnc(Nc2nc(-c3ccc(F)cc3)cs2)c1 | -78 | -20 | 59* | -114 | -44
O=C(c1ccccc1)N1CCN(c2ccc(Cl)cc2)CC1 | 2 | -3 | -8 | 3 | 0
CCCC(=O)N1CC2(C1)CN(C(=O)C1CCCCC1)[C@@H](CO)c1[nH]c3cc(OC)ccc3c12 | -2 | nt | nt | -2 | nt
CN1C(=O)N(C)c2cccc3cccc1c23 | 5 | -7 | 14 | -15 | 6
CCc1ccccc1NC(=O)CCS(=O)(=O)c1ccc(C)cc1 | 6 | 6 | 6 | 1 | 7
COCC(=O)Nc1ncc(S(=O)(=O)c2ccc([N+](=O)[O-])cc2)s1 | 5 | 13 | 7 | -1 | -1
CC(C)NC(=O)N(C)C[C@H]1OCCCC[C@@H](C)Oc2ccc(NC(=O)CCCN(C)C)cc2C(=O)N([C@@H](C)CO)C[C@H]1C | nt | nt | nt | 30 | nt
CO[C@H]1CC[C@@H]2CCN(C)C(=O)C[C@@H](c3ccccc3)CN(C)C(=O)c3cccc(C#N)c3OC[C@@H]1O2 | 7 | nt | nt | 4 | nt
Cc1ccc(/C=N/NC(=O)Cn2nnc(N)n2)cc1 | -7 | 12 | 13 | -35 | -9
O=S(=O)(NC1CC1)c1ccc(Cl)cc1F | -6 | 99* | 2 | -10 | -9
CCN(Cc1ccccc1)c1ccc(/C=N/NC(=O)c2cccc(S(=O)(=O)N3CCOCC3)c2)cc1 | nt | 69* | 26 | 34 | 17
C[C@@H]1CN([C@@H](C)CO)S(=O)(=O)c2ccc(C#CC3CCCC3)cc2O[C@@H]1CN(C)Cc1cncnc1 | 14 | nt | nt | -9 | nt
O=C(CSc1ncccc1-c1nc2ccccc2[nH]1)N1CCCCC1 | -12 | 58* | 45 | 22 | 9
C[C@@H]1CN([C@@H](C)CO)C(=O)Cc2cc(NS(C)(=O)=O)ccc2O[C@@H]1CN(C)S(=O)(=O)c1ccccc1 | 4 | nt | nt | 1 | nt
Cc1cc(CSc2ccccc2)ccc1NC(=O)c1ccc(CN2CCOCC2)cc1 | nt | 52* | 24 | 6 | 35
SMILES | EWS-Fli inh | TWEAK Fn14 block | TROY NFkB inh | LGR2 inh | EBV LMP1 NFkB
COc1cc(C(=O)Nc2ccc3c(c2)CCN3C(C)=O)cc(OC)c1OC | 67* | 18 | 20 | -1 | 10
CCOc1ccc(-c2nnc(-c3cccs3)o2)cc1 | nt | 63* | 22 | nt | 8
CCCCCCC(=O)N(O)C1CC(=O)N(c2ccc(Br)cc2)C1=O (stereo not given) | nt | -65 | 6 | nt | 43*
O=C(O)C(=O)/C(=C\c1ccc(Cl)cc1)c1ccc2ccccc2n1 | -42 | 34 | 53* | -40 | -41
CCOc1ccc(NC(=O)Cn2cc(C(=O)CC)c3ccccc32)cc1 | nt | 11 | 7 | nt | 71*
Cn1cc(C(=O)N/N=C/c2c(O)ccc3ccccc23)ccc1=O | 4 | -5 | 6 | 21 | 62*
COCC(=O)N1CC2(CN(C(=O)c3ccccn3)C2)c2c(n(C)c3cc(OC)ccc23)[C@H]1CO | -5 | nt | nt | -12 | nt
Cc1cc2nc(-c3ccc[nH]c3=O)[nH]c2cc1C | 62* | 83* | 26 | 78* | -5
c1nc(CCO[C@H]2CCCCO2)cc2cc3c(cc12)OCO3 | 75* | 92* | 60* | 91* | 39
COc1ccccc1Nc1nc(NCc2ccco2)c2ccccc2n1 | 1 | 9 | -71 | nt | nt
COCC#Cc1ccc2c(c1)O[C@@H](CN(C)C(=O)C1CC1)[C@H](C)CN([C@H](C)CO)S2(=O)=O | -13 | nt | nt | 2 | nt
COc1ccc(CNc2oc(COc3ccccc3)nc2C#N)cc1 | nt | -1 | -32 | nt | -15
CCCC(C)c1nnc(NC(=O)CCS(=O)(=O)c2ccccc2)s1 (stereo not given) | -8 | 57* | 4 | 11 | 11
CC1CCc2nc(NC(=O)c3ccc(S(=O)(=O)N4CCCc5ccccc54)cc3)sc2C1 (stereo not given) | nt | 55* | 9 | nt | 39
C[C@@H](NC(=O)C[C@H]1CC[C@H](NC(=O)Cc2ccccn2)[C@@H](CO)O1)c1ccccc1 | -4 | nt | nt | -3 | nt
COc1ccc(OC)c(CCNC(=O)CCn2nc(C)c3c(C)n(-c4ccccc4)nc3c2=O)c1 | nt | -16 | -3 | 11 | 55*
Oc1ccc(CCNc2ncnc3ccc(Cl)cc23)cc1 | 2 | 94* | 56* | 24 | 20
O=C(O)c1ccccc1-c1ccc(C=c2sc3nc4cc(Br)cnc4n3c2=O)o1 | 11 | 54* | 14 | 2 | nt
COc1cccc2cc(C(=O)C3=C(O)C(=O)N(CCN(C)C)C3c3ccc(Cl)cc3)oc12 (stereo not given) | 5 | 60* | -1 | 0 | -4
COC(=O)c1ccc(C(=O)OC)c(NC(=O)CSc2nc(-c3ccco3)cc(C(F)(F)F)n2)c1 | nt | -2 | -3 | nt | 8
O=C(N/N=C/c1cc2c3c(c1O)CCCN3CCC2)c1ccccc1O | 11 | -14 | -23 | 7 | 65*
COC(=O)C(NS(=O)(=O)c1ccc(N2CCCC2=O)cc1)c1ccccc1 (stereo not given) | nt | -2 | -1 | -2 | 67*
COc1ccc2c3c(n(C)c2c1)[C@H](CO)N(Cc1ccccc1)CC31CN(C(=O)C2CC2)C1 | -4 | nt | nt | -18 | nt
O=C(CCc1ccc(O)cc1)c1c(O)cc(O)cc1O | -5 | -3 | -31 | 3 | 0

Bioassay records (PubChem BioAssay)
